LMP1 NFkB inh – inhibitors of Epstein-Barr LMP1-induced NF-kappaB reporter | LMP1-induced NF-kappaB luciferase reporter cells, luminescence | inhibition, % at 12.5 µM | 350,000 tested, 0.69% active | AID 504558; in the data active = inhibition above about 41%;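 also: 0% = neutral control wells and 100% = reference inhibitor control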
Shn3 inh set2 – Schnurri-3 reporter inhibition in Clone20 osteoblasts. Clone20 osteoblast Shn3 3'UTR firefly luciferase, 24 h. inhibition, % at 12.5 µM. 360,000 tested, 0.52% active;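 active = mean inhibition of at least 75% with every replicate also reaching 75%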;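 also: 0% = median of neutral control wells and 100% = pilot-screen positive control compound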
Gli-Sufu antag – Gli-Sufu pathway antagonism; 340,000 tested, 0.74% active; Sufu-KO-LIGHT fibroblasts, Gli luciferase reporter luminescence; inhibition, % at 5 µM; AID 588413;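 active = inhibition above about 55%, limit read from the data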;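 also: 0% = DMSO-treated cells and 100% = wells with medium but no cells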
MITF TRPM1 inh – reduces MITF-dependent TRPM1 promoter luciferase signal. SK-MEL-5 TRPM1 promoter luciferase, 24 h. AID 488899. inhibition, % at 12.5 µM. 330,000 tested, 0.83% active;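 active = mean inhibition across replicates of 60% or more, whatever share of single replicates reaches that level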
697 NFkB inh – lowers PMA/ionomycin-induced NF-kB signal in 697 B cells | 697 B-cell NF-kB luciferase reporter, 16 h | inhibition, % at 4 µM | 330,000 tested, 0.33% active; in the data active = inhibition above about 35%
Jurkat NFkB inh – lowers PMA/ionomycin-induced NF-kB signal in Jurkat cells. PMA/ionomycin-induced NF-kB luciferase reporter, luminescence. 330,000 tested, 0.53% active. inhibition, % at 4 µM; in the data active = inhibition above about 50%
Gli-Sufu confirm – Gli-SUFU antagonism confirmation, single concentration. shares compounds with Gli-Sufu antag. Sufu-KO-LIGHT cells, Gli luciferase reporter, luminescence. inhibition, % at 5 µM. 2,500 tested, 40% active;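 active = mean inhibition at 5 µM reaching about 45%, limit read from the data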;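 also: plate controls were DMSO-treated cells for no effect and wells lacking cells for full effect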
Gli cytotox – cytotoxicity counter-screen for Gli-SUFU antagonists; Sufu-KO-LIGHT cells cytotoxicity, ATP luminescence; cytotoxicity, % at 5 µM; shares compounds with Gli-Sufu antag; 2,500 tested, 32% active;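 active = mean cytotoxicity at 5 µM above about 25%, limit read from the data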;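 also: cells exposed to compound overnight for roughly 16 to 18 hours; plate controls were DMSO wells with cells for no effect and medium without cells for full effect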
Wnt3a counter – counter-screen for Gli-SUFU antagonists: Wnt3a reporter inhibition; shares compounds with Gli-Sufu antag; Wnt-LIGHT cells, Wnt3a-driven luciferase reporter, luminescence; inhibition, % at 6.25 µM; 2,500 tested, 20% active; AID 651995;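 active = mean inhibition above about 25%, limit read from the data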
An asterisk follows results filed as active; · = no result shown. An excerpt weighted towards active compounds, which were near 2.3% of everything screened.

SMILES	LMP1 NFkB inh	Shn3 inh set2	Gli-Sufu antag	MITF TRPM1 inh	697 NFkB inh	Jurkat NFkB inh	Gli-Sufu confirm	Gli cytotox	Wnt3a counter
Cc1cc(C(F)(F)F)nc(Nc2nc(C)c3ccccc3n2)n1	3	-10	8	15	-13	12	·	·	·
CCn1cc(CNC(=O)C2CCC(=O)N(Cc3ccccc3F)C2)cn1 (stereo not drawn)	-6	8	51	11	-6	-19	21	-2	15
CCN1CCN(C(=O)C2CCCN(c3ncnc4c3nc3n4CCCCC3)C2)CC1 (stereo not drawn)	-2	-4	50	3	1	-10	12	-1	3
COc1cccc(Oc2nnnn2-c2ccccc2)c1	-10	-57	-55	-44	-65	-46	·	·	·
Cc1cc(C(=O)COc2ccccc2C(N)=O)c(C)n1CC1CCCO1 (stereo not drawn)	20	73	58*	5	25	45	56*	37*	21
Cc1ccc(N2CC(C)Cn3c2nc2c3c(=O)n(CC(=O)OCc3ccccc3)c(=O)n2C)cc1C (stereo not drawn)	0	12	57*	7	-18	-6	38	17	-37
Cc1ccc(NC(=O)C(c2ccccc2)C2CCCC2)cc1 (stereo not drawn)	-8	-3	10	-12	·	·	·	·	·
O=C(O)COc1ccccc1/C=N/NC(=O)c1cc(-c2ccc(Cl)cc2)nc2ccccc12	1	4	-9	-5	5	4	·	·	·
Cc1ccn2c(=O)nc(SCC(=O)Nc3cccc4ccccc34)nc2c1	3	-11	-9	13	9	0	·	·	·
COc1ccc(CCN2CC(C(=O)O)CC2=O)cc1 (stereo not drawn)	4	-1	96*	14	20	5	3	3	-5
COc1ccccc1-c1nc(-c2ccc(Br)cc2)no1	-42	-99	-105	-70	-165	-128	·	·	·
O=C(Nc1cc(Cl)ncn1)c1ccccc1	·	-9	6	·	1	-5	·	·	·
CC1CCN(Cc2c(C(=O)N/N=C/c3ccccc3O)nnn2-c2nonc2N)CC1	32	80	52	30	-13	36	62*	23	27*
CC(=O)N1c2ccc(S(=O)(=O)N3CCC(C(=O)N4CCN(c5cccc(C(F)(F)F)c5)CC4)CC3)cc2CC1C (stereo not drawn)	·	83	74*	12	-16	34	81*	34*	17
O=C(NC1CCCCC1)c1ccc2[nH]c(=O)c(=O)[nH]c2c1	3	15	1	4	-33	-20	·	·	·
O=C(Cn1nnc(-c2ccccc2)n1)c1ccccc1	-4	-15	57*	-20	-5	-16	-2	4	5
COC(=O)Nc1ccc(S(=O)(=O)N2CCCCC2C(=O)NCc2ccco2)cc1 (stereo not drawn)	3	-15	8	6	-4	-3	·	·	·
COc1ccc(C2C=C(C)Nc3nc4ccccc4n32)cc1 (stereo not drawn)	-29	-38	98*	-18	-12	-28	9	24	-26
Cc1c(/C=N/NC(=O)c2ccccc2O)c2ccccn2c1C(=O)c1ccc(F)cc1	8	10	79*	-17	2	9	71*	1	-128
COc1ccc(CCCC(=O)O)c(C)c1	-7	0	95*	1	5	-5	20	-11	17
Cc1ccc(C(=O)N2CCN(c3ncc(C(F)(F)F)cc3Cl)CC2)s1	-1	19	58*	-3	-31	4	18	-1	-41
Cc1cc(C)c(Cn2cnc(-c3ccc([N+](=O)[O-])cc3)c2)c(C)c1	5	36	55*	9	-6	-6	30	28*	-44
CS(=O)(=O)N(CC(=O)Nc1ccccc1Sc1ccccc1)c1ccc(F)cc1	-1	-21	65*	0	-17	-27	28	6	-5
CCOC(=O)c1c(NC=O)sc2c1CCC2	4	11	70*	1	-18	7	12	-4	21
Cc1nc(N)nc(Nc2ccc(Cl)cc2)c1Br	-8	8	-4	-4	-10	-32	·	·	·
SMILES	LMP1 NFkB inh	Shn3 inh set2	Gli-Sufu antag	MITF TRPM1 inh	697 NFkB inh	Jurkat NFkB inh	Gli-Sufu confirm	Gli cytotox	Wnt3a counter
CCC(=O)Nc1nc(-c2ccc3c(c2)OCCO3)cs1	-44	-83	-92	-58	-173	-117	·	·	·
O=C1c2ccccc2C(=O)c2c(NCc3cccnc3)cccc21	12	29	15	6	-4	-8	·	·	·
Cc1ccc(-n2c(SCC(=O)Nc3cccc(C)c3)nc3c(oc4ccccc43)c2=O)cc1	·	·	·	·	9	21	·	·	·
CC1CCCN(Cc2c(O)ccc3c(=O)c(-c4nc5ccccc5s4)c(N)oc23)C1 (stereo not drawn)	-2	-3	38	0	5	1	·	·	·
CCOc1cccc(C(=O)Nc2cccc(-c3nnc(-c4ccccc4)o3)c2)c1	7	14	-5	-26	-26	12	·	·	·
O=S(=O)(Nc1nc2ccccc2nc1NCC1CCCO1)c1ccc(F)cc1 (stereo not drawn)	-2	35	4	2	10	-13	·	·	·
Cc1ccc(C(=O)NC2CCN(Cc3ccccc3)CC2)cc1S(=O)(=O)N1CCOCC1	3	27	61*	11	-40	24	18	19	4
CN(C)S(=O)(=O)c1ccc2oc(SCC(N)=O)nc2c1	1	4	67*	9	8	-13	12	7	-3
CC(=O)Nc1ccc(Cl)cc1C(=O)c1ccc[nH]1	-5	-11	·	·	·	·	·	·	·
CC(C)c1nnc(NC(=O)CC(=O)Nc2ccccc2C(=O)O)s1	31	21	52	32	15	-2	44	-5	48*
Cc1n(Cc2ccccc2)c2ccccc2[n+]1Cc1ccccc1	1	63	53	42	-12	21	62*	33*	11
COc1cccc(-c2nc(CS(=O)(=O)CC(=O)NCCN3CCOCC3)c(C)o2)c1	-1	-13	77*	1	-5	7	21	-1	-6
COC(=O)[C@H](Cc1ccc(O)cc1)NC(=O)Cn1cnc(C(=O)Nc2ccc(C)c(C)c2)n1	-5	-3	-4	-15	9	·	·	·	·
CCOC(=O)c1c(NC(=O)COC)sc2c1CCCC2	-11	-20	7	6	-7	-20	·	·	·

Screens (PubChem BioAssay)
